The values that follow come from paper PMC7862700, “An all-to-all approach to the identification of sequence-specific readers for epigenetic DNA modifications on cytosine”.

Holding throughout (assay): DAPPL (digital affinity profiling via proximity ligation, sequencing); 10 mM Tris-HCl pH 7.5, 50 mM NaCl, 1 mM DTT, 4% glycerol, room temperature, 30 min; GST-TFs on glutathione beads, 16-mer random dsDNA library, 0.1% formaldehyde crosslink after washing; high values mean tight binding
For one test, the target named is T1, FEV (Homo sapiens, UniProt Q99581 1-238).
T1 sequence: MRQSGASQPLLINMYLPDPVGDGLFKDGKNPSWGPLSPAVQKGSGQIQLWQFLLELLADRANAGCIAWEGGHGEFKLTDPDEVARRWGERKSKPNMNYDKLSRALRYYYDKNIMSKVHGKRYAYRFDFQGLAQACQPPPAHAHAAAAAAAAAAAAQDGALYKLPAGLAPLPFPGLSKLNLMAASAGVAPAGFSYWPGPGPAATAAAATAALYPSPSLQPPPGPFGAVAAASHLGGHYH
As to conditions: protein: recombinant; tags: N-terminal GST; dsDNA, one strand shown. Summed up:
(§1)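 In yeast, human transcription factors were expressed with a GST fusion, then pulled down on glutathione beads and given DNA barcodes. Pooled with a tag-only sample, they were exposed to 200 nmole of a 16-mer random double-stranded DNA library (Tris/NaCl/DTT/glycerol buffer, room temperature, 30 min), washed, crosslinked with 0.1% formaldehyde, proximity-ligated using BsaI/T4 ligase for 1 h at 37 °C, PCR-amplified and read on an Illumina NextSeq500. Each hexamer's frequency of reads for a factor, divided by the matching frequency for the tag-only sample, gives the binding signal.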

For a further test, the target named is ETV5 (Homo sapiens, UniProt P41161 1-510). As to conditions: protein: recombinant; tags: N-terminal GST; dsDNA, one strand shown. Summed up: as §1
Sequence of ETV5 (P41161 whole entry): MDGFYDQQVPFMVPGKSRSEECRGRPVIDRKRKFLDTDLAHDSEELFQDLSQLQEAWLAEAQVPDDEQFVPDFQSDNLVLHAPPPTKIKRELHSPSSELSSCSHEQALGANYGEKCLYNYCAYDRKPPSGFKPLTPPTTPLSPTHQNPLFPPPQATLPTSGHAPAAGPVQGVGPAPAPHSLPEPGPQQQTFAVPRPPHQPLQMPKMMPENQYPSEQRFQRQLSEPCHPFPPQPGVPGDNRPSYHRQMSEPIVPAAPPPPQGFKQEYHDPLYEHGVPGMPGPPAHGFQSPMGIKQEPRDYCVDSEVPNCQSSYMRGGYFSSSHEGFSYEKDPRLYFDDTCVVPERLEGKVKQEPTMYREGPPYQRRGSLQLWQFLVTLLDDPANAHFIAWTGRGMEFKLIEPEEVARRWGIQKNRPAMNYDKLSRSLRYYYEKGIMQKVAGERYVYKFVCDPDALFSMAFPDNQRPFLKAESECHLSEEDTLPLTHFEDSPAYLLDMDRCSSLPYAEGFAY
In a further test the target is HSF1 (Homo sapiens, UniProt Q00613 1-529). The note with it: protein: recombinant; tags: N-terminal GST; chain copies: 3; dsDNA, one strand shown. In a few lines: as §1
Sequence of HSF1 (Q00613 whole entry): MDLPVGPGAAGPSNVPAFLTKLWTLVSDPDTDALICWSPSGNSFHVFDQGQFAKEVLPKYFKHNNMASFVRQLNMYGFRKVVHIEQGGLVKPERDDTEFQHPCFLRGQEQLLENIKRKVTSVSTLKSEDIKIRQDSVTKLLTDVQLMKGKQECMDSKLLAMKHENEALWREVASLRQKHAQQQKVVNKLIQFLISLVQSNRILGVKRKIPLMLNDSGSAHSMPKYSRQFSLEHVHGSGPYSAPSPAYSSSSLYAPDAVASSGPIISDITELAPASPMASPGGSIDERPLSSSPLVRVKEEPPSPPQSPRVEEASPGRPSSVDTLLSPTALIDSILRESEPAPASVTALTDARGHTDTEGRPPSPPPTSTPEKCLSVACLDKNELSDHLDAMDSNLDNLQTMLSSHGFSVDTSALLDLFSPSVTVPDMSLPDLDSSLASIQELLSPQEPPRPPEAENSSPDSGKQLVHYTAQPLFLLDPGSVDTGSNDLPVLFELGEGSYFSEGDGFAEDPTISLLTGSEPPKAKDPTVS
In the next test the target is T2, SPIC (Homo sapiens, UniProt Q8N5J4 1-248).
T2 sequence: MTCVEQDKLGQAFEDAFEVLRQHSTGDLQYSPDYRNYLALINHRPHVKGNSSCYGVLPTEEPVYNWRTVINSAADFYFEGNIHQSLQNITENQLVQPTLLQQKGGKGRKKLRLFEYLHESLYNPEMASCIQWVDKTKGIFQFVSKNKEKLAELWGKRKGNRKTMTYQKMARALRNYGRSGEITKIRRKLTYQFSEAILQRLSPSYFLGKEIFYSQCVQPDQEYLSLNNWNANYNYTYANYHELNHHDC
The note with it: protein: recombinant; tags: N-terminal GST; dsDNA, one strand shown. Summed up:
as §1

A further test concerns the target ELF4 (Homo sapiens, UniProt Q99607 1-663). The note with it: protein: recombinant; tags: N-terminal GST; dsDNA, one strand shown. Summed up:
as §1

A further test concerns the target T3, ELK4 (Homo sapiens, UniProt P28324-2 1-405).
T3 sequence: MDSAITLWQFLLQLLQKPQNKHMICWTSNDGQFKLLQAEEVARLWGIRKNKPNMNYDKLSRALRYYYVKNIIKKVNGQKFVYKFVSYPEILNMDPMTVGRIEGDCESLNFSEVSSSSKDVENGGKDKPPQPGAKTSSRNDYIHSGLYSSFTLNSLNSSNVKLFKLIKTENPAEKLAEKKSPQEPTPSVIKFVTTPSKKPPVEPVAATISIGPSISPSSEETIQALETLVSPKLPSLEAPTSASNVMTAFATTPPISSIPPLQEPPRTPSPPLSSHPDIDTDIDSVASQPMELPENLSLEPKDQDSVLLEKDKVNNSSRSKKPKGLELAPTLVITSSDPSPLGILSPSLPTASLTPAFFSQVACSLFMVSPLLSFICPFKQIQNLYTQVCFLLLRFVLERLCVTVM
The note with it: protein: recombinant; tags: N-terminal GST; dsDNA, one strand shown. In a few lines:
as §1

For another test, the target named is T4, ETV2 (Homo sapiens, UniProt O00321 1-342).
T4 sequence: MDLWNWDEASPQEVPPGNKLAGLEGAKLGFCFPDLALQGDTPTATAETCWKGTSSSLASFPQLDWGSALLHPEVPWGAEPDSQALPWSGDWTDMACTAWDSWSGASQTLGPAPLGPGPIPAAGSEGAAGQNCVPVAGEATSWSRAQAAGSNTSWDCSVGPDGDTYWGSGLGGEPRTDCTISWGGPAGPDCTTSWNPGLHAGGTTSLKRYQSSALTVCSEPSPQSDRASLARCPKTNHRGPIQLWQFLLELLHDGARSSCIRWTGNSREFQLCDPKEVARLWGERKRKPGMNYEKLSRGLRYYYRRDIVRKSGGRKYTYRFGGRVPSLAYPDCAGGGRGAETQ
The note with it: protein: recombinant; tags: N-terminal GST; dsDNA, one strand shown. Summed up:
as §1

The target in the next test is T5, ELF3 (Homo sapiens, UniProt P78545 1-371).
T5 sequence: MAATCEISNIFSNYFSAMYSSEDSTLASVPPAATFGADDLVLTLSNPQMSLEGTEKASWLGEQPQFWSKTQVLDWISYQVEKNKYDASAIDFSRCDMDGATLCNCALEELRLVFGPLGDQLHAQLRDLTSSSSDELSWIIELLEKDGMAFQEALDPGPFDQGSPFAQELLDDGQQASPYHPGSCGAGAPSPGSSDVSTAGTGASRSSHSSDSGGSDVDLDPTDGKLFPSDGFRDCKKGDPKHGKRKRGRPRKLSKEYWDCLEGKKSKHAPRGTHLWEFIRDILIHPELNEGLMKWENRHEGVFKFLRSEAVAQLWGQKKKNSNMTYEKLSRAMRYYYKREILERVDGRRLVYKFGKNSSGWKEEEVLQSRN
The note with it: protein: recombinant; tags: N-terminal GST; dsDNA, one strand shown. Summed up: as §1

Another test addresses CRX (Homo sapiens, UniProt O43186 1-299). The note with it: protein: recombinant; tags: N-terminal GST; dsDNA, one strand shown. In a few lines:
as §1

For the next test, the target named is ETV1 (Homo sapiens, UniProt P50549 1-477). The note with it: protein: recombinant; tags: N-terminal GST; dsDNA, one strand shown. In a few lines: as §1
Sequence of ETV1 (P50549 whole entry): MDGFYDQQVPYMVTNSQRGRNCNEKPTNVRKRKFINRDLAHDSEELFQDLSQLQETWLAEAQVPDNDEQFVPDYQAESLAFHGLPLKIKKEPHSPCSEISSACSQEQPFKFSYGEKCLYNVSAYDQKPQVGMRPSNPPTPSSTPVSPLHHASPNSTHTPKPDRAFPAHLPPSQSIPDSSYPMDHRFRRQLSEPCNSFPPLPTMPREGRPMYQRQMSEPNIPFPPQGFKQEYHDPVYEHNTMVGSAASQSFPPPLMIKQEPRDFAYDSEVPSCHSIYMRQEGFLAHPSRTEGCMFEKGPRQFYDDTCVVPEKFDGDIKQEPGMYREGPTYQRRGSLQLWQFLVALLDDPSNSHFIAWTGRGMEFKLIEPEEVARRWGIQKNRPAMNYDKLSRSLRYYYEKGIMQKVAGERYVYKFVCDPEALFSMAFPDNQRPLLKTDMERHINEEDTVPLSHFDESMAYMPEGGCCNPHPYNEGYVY
The target in another test is T6, ERF (Homo sapiens, UniProt P50548 1-548).
T6 sequence: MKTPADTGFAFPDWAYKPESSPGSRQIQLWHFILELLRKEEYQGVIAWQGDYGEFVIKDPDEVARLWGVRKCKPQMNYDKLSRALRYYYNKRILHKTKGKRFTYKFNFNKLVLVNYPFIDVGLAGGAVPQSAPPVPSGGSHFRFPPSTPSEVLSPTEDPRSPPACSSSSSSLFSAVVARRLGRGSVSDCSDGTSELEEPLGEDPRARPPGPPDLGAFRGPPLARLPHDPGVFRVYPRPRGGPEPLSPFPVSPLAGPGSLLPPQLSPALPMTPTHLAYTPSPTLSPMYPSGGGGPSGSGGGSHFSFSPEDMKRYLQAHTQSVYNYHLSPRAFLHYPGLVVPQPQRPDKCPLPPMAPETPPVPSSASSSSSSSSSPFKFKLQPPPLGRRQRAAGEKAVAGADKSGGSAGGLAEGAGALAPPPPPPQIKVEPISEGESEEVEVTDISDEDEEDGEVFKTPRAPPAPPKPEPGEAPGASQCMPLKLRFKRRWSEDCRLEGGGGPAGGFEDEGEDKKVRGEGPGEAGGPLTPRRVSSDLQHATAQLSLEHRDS
The note with it: protein: recombinant; tags: N-terminal GST; dsDNA, one strand shown. In a few lines: as §1

For a further test, the target named is T7, ETV3L (Homo sapiens, UniProt Q6ZN32 1-361).
T7 sequence: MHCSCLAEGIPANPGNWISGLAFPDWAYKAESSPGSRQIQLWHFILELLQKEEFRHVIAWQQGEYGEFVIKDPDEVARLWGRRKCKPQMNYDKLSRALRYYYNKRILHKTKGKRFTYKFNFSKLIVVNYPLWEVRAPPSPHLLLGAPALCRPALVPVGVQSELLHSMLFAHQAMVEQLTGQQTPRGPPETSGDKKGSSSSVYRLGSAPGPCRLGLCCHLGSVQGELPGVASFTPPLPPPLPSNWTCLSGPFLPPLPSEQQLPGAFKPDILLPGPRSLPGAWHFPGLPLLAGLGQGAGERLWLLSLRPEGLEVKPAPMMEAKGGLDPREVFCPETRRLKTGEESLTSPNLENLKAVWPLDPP
As to conditions: protein: recombinant; tags: N-terminal GST; dsDNA, one strand shown. Summed up: as §1

For the next test, the target named is T8, ETS2 (Homo sapiens, UniProt P15036 1-469).
T8 sequence: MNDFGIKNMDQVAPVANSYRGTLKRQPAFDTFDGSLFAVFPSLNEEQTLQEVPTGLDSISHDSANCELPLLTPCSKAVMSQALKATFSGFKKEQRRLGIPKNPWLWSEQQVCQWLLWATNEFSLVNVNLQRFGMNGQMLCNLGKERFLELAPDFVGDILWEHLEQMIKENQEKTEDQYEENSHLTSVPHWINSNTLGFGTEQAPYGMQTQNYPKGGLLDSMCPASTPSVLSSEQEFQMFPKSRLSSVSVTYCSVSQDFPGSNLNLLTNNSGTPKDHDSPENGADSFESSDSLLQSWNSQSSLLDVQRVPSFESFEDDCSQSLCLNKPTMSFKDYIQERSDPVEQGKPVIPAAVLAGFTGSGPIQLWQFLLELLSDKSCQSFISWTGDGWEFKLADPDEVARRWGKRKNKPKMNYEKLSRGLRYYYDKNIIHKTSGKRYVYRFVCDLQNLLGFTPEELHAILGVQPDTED
As to conditions: protein: recombinant; tags: N-terminal GST; dsDNA, one strand shown. In a few lines:
as §1

The target of the next test is T9, SPDEF (Homo sapiens, UniProt O95238 1-335).
T9 sequence: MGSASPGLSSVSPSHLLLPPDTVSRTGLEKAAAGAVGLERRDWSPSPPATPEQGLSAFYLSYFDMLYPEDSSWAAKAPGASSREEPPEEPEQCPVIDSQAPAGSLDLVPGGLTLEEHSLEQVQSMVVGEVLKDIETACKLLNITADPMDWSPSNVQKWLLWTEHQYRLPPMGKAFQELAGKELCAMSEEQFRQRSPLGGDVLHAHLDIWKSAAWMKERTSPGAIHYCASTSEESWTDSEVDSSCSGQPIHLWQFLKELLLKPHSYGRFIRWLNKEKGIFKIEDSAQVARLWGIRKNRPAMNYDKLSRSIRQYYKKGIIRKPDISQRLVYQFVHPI
As to conditions: protein: recombinant; tags: N-terminal GST; dsDNA, one strand shown. Summed up:
as §1

The next test addresses T10, ETV7 (Homo sapiens, UniProt Q9Y603 1-341).
T10 sequence: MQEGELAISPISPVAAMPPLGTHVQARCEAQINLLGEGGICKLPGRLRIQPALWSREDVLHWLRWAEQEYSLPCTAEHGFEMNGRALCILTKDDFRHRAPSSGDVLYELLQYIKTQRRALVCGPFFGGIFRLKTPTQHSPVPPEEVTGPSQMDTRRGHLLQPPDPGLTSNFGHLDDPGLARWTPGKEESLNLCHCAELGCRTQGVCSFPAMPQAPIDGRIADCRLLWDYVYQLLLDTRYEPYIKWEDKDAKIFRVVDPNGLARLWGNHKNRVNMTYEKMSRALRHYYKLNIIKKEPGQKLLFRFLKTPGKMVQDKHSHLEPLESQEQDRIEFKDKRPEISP
As to conditions: protein: recombinant; tags: N-terminal GST; dsDNA, one strand shown. In a few lines: as §1

Another test has as its target T11, ELF5 (Homo sapiens, UniProt Q9UKW6-2 1-255).
T11 sequence: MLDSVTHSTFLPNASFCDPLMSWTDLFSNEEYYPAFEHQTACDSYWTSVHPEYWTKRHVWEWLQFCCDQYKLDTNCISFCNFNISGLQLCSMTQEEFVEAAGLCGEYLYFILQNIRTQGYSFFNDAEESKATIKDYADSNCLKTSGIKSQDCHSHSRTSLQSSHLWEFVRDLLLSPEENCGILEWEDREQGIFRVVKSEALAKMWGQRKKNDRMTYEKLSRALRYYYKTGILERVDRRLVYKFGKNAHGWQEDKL
The note with it: protein: recombinant; tags: N-terminal GST; dsDNA, one strand shown. Summed up: as §1

The next test has as its target T12, ETV3 (Homo sapiens, UniProt P41162-2 1-143).
T12 sequence: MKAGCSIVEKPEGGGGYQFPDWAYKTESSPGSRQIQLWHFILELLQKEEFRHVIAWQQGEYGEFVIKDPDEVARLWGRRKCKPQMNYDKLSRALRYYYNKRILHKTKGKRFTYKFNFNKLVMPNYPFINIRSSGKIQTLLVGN
The note with it: protein: recombinant; tags: N-terminal GST; dsDNA, one strand shown. In a few lines:
as §1

Another test deals with ETV6 (Homo sapiens, UniProt P41212 1-452). As to conditions: protein: recombinant; tags: N-terminal GST; dsDNA, one strand shown. Summed up: as §1
Sequence of ETV6 (P41212 whole entry): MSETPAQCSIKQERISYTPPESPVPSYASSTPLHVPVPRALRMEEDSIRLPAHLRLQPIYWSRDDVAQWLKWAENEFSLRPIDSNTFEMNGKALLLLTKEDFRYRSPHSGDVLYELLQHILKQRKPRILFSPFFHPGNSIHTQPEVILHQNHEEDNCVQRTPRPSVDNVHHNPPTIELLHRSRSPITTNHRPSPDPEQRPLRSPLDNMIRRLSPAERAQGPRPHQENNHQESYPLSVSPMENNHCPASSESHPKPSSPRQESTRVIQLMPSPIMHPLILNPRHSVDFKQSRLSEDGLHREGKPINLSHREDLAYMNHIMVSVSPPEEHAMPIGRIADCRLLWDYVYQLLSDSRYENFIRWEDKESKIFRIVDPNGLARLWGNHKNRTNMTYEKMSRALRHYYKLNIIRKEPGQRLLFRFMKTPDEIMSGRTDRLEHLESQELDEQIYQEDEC

Sequence of CRX (O43186 whole entry): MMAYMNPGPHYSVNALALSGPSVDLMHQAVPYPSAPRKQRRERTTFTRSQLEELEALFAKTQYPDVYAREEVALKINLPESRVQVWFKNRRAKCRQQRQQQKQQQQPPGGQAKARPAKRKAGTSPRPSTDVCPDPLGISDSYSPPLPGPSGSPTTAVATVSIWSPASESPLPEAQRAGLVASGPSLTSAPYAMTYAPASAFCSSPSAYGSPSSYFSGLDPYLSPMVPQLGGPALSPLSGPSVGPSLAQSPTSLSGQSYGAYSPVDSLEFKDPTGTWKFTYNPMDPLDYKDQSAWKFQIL
Sequence of ELF4 (Q99607 whole entry): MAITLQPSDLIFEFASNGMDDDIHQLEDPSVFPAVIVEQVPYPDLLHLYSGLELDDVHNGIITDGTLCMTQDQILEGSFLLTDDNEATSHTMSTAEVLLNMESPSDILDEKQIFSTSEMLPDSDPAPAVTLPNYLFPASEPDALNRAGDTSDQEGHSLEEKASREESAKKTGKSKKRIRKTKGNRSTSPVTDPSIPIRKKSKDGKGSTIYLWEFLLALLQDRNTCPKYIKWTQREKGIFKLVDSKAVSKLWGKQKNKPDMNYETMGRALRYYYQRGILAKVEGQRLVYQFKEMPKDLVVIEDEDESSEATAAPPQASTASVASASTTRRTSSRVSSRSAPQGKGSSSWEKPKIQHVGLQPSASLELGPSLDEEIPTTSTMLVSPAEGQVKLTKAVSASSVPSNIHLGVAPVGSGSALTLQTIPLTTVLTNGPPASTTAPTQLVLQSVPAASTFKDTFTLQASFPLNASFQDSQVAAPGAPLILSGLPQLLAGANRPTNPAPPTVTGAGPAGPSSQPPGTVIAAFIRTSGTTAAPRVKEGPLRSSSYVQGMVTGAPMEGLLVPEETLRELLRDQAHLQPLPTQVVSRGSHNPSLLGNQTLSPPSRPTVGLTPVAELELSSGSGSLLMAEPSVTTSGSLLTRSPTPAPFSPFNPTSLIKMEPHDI

For the sequence GTTCTT, the binding signal in the test with FEV was 1.11 fold enrichment (6-mer frequency, TF over GST control); in the test with ETV5, 1.23 fold enrichment (6-mer frequency, TF over GST control); with HSF1, 1.36 fold enrichment (6-mer frequency, TF over GST control); with SPIC, 1.12 fold enrichment (6-mer frequency, TF over GST control); with ELF4, 1.18 fold enrichment (6-mer frequency, TF over GST control); with ELK4, 1.23 fold enrichment (6-mer frequency, TF over GST control). Moreover, the binding signal in the test with ETV2 was 1.15 fold enrichment (6-mer frequency, TF over GST control); in the test with ELF3, 1.31 fold enrichment (6-mer frequency, TF over GST control); with CRX, 1.12 fold enrichment (6-mer frequency, TF over GST control); with ETV1, 1.21 fold enrichment (6-mer frequency, TF over GST control); with ERF it was 1.16 fold enrichment (6-mer frequency, TF over GST control); with ETV3L, 1.28 fold enrichment (6-mer frequency, TF over GST control). For the same sequence, the binding signal with ETS2 was 1.2 fold enrichment (6-mer frequency, TF over GST control); with SPDEF, 1.06 fold enrichment (6-mer frequency, TF over GST control); with ETV7, 1.18 fold enrichment (6-mer frequency, TF over GST control); with ELF5, 1.24 fold enrichment (6-mer frequency, TF over GST control); with ETV3 it was 1.09 fold enrichment (6-mer frequency, TF over GST control); in the test with ETV6 it was 1.15 fold enrichment (6-mer frequency, TF over GST control).
